Source: PubChem BioAssay (Tox21)
A number with no mark means an inactive call. The source made the active and inactive calls. Calls come from the whole dose curve; as a rule, active = well fitted cell-killing curve with a large enough effect in the repeat runs; inconclusive = weak or mixed curves, or effect the other way; inactive = flat fitted curve, though single readings scatter.

assay: qHTS assay to identify small molecule HDAC inhibitors - cell viability counter screen (AID 1259365); settings: HCT-116 viability, CellTiter-Glo ATP luminescence, 2 h; series mostly up to 92.4 µM; note: nearly all actives have a fitted effect of over 50% in size
Excerpt: U.S. Tox21 Program National Center for Advancing Translational Sciences [NCATS] NIH Chemical Genomics Center [NCGC] U.S. Environmental Protection Agency [EPA] National Institutes of Environmental Health Sciences [NIEHS] National Toxicology Program [NTP] U.S. Food and Drug Administration [FDA] Tox21 Assay Overview: Histone deacetylases (HDACs) are a group of epigenetic enzymes that regulate gene expression by histone deacetylation. HDACs are capable of introducing epigenetic modifications and such aberrations contribute to the onset and progression of several human diseases, thus making HDACs a popular therapeutic target. For identifying endogenous class I/II HDAC inhibitors a homogenous, luminogenic HDAC I/II cell based assay was used to measure the relative activity of class I and II HDACs from cells. Wild type HCT-116 cells were used to screen Tox21 compound libraries for identifying class I/II HDAC inhibitors.
Tox21 Assay Protocol Summary: HCT-116 cells were dispensed at 1,500 per well in 5uL of culture medium into white solid bottom 1536-well plates (Greiner Bio-One, Monroe, NC) using a Multidrop Combi (Thermo Scientific, Waltham, MA) dispenser. The assay plates were incubated at 37 C and 5% CO2 for an overnight, and then 23nL of compounds dissolved in DMSO and positive control were transferred using a Pintool station (Wako, San Diego, CA). The assay plates were incubated at 37C and 5% CO2 for 2hr. After compound treatment, 4uL of CellTiter-Glo reagent (Promega Corporation, Madison, WI) was added to each well of the assay plates using Flying Reagent Dispenser (FRD, Aurora Discovery, San Diego, CA) and incubated the assay plates at room temperature for 30min. The luminescence signal was quantified using a ViewLux plate reader (Perkin Elmer, Shelton, CT).
% is set by controls: 0 for no effect and ±100 for the full control effect.

| Compound | outcome | activity change, negative = cytotoxicity |
| --- | --- | --- |
| CC(=O)OCCc1ccccc1 | inactive |  |
| COCCO | inactive |  |
| C=CC[N+]1([C@H]2C[C@H]3[C@@H]4CC[C@H]5C[C@H](OC(C)=O)[C@@H](N6CCCCC6)C[C@]5(C)[C@H]4CC[C@]3(C)[C@H]2OC(=O)CC)CCCCC1 | inactive |  |
| C=C(C)C(=O)OCCOc1ccccc1 | inactive |  |
| O=C1Nc2cc(Cl)ccc2Oc2ccccc21 | inactive |  |
| O=C(c1ccc(O)cc1)c1ccc(O)cc1 | inactive |  |
| OCC1CC2CC1C1CCC(CO)C21 (stereo not given) | inactive |  |
| CCOc1ccc2[nH]cc(C(=O)NCc3ccccc3)c(=O)c2n1 | inactive |  |
| Nc1cnn([C@@H]2O[C@H](CO)[C@@H](O)[C@H]2O)c(=O)n1 | inactive |  |
| FC(F)(F)C(F)(F)C(F)(F)C(F)(F)C(F)(F)C(F)(F)CCI | inactive |  |
| Cn1c(N)nc2nc[nH]c2c1=O | inactive |  |
| CCN(CC)CCc1nc(-c2ccccc2)no1 | inactive |  |
| c1ccc(CNCc2ccccc2)cc1 | inactive |  |
| NCCCOCCOCCOCCCN | inactive |  |
| C=CC(=O)OCC(C)OCC(C)OCC(C)OC(=O)C=C (stereo not given) | inactive |  |
| CC(=O)O[C@@H]1C(=O)O[C@@H]2[C@H]1OC(=O)[C@@H]2OC(C)=O | inactive |  |
| CC(C(=O)O)c1ccc(C(=O)c2ccccc2)s1 (stereo not given) | inactive |  |
| CN(C)C/C=C(/c1ccc(Br)cc1)c1cccnc1 | inactive |  |
| O=C(c1ccccc1)c1ccc2n1CCC2C(=O)O (stereo not given) | inactive |  |
| N=C(N=C(N)N)N1CCOCC1 | inactive |  |

| Compound | outcome | activity change, negative = cytotoxicity |
| --- | --- | --- |
| O=C(Cl)c1ccc([N+](=O)[O-])cc1 | inactive |  |
| O=CNc1ccccc1 | inactive |  |
| CC(=O)OC/C=C/c1ccccc1 | inactive |  |
| NC(=S)N/N=C/c1cccnc1 | inactive |  |
| CCCCCCCCN(C)C | inactive |  |
| O=S1(=O)N=C(O)c2ccccc21 | inactive |  |
| CC(=O)CC(=O)c1ccccc1 | inactive |  |
| Nc1ccc(C(=O)N2CC3CC(CN(Cc4ccccc4)C3)C2)cc1 | inactive |  |
| COC(Cc1ccccc1)OC | inactive |  |
| COCCOCCOCCOCCOC | inactive |  |
| CCN(CC)CCOc1ccc2c(c1)C(=O)c1cc(OCCN(CC)CC)ccc1-2 | inactive |  |
| COc1cc(C(C)(C)C)c(O)c(C(C)(C)C)c1 | inactive |  |
| O=C(O)COC(=O)Cc1ccccc1Nc1c(Cl)cccc1Cl | inactive |  |
| O=C(NN1CCCC1)NS(=O)(=O)c1ccc(Cl)cc1 | inactive |  |
| NC[C@H]1O[C@H](O[C@H]2[C@H](O)[C@@H](O[C@H]3O[C@H](CO)[C@@H](O)[C@H](N)[C@H]3O)[C@H](N)C[C@@H]2N)[C@H](O)[C@@H](O)[C@@H]1O |  | 2.31% [at 8.39 µM] |
| O=c1[nH]cnc2ccccc12 | inactive |  |
| CC(C)(C)c1cc(CCC(=O)OCC(COC(=O)CCc2cc(C(C)(C)C)c(O)c(C(C)(C)C)c2)(COC(=O)CCc2cc(C(C)(C)C)c(O)c(C(C)(C)C)c2)COC(=O)CCc2cc(C(C)(C)C)c(O)c(C(C)(C)C)c2)cc(C(C)(C)C)c1O | inactive |  |
| CCN1CCC[C@H]1CNC(=O)c1c(OC)ccc(Br)c1OC | inactive |  |
| N#Cc1c(F)cccc1F | inactive |  |
| CCOc1nc2cccc(C(=O)O)c2n1Cc1ccc(-c2ccccc2-c2nn[nH]n2)cc1 | inactive |  |
